Assay outcomes (PubChem)
JMJD2E inh: qHTS Assay for Inhibitors of Human Jumonji Domain Containing 2E (JMJD2E); AID 2147, 2009; Lysine-specific demethylase 4E (Homo sapiens), B2RXH2; 230,000 tested, 1.6% active; Potency, µM (doses to about 57.1 µM), without a hit: at the highest dose activity change, negative = inhibition, hits mostly inhibitors; JMJD2E catalytic domain, FDH-coupled NADH fluorescence (FDH is formaldehyde dehydrogenase);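 note: potency is the fitted concentration of half-maximal effect; 0% = wells with enzyme and -100% = buffer wells without enzyme; nearly all actives have a fitted effect of over 50% in size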
Target sequence (B2RXH2 1-337 limits assumed): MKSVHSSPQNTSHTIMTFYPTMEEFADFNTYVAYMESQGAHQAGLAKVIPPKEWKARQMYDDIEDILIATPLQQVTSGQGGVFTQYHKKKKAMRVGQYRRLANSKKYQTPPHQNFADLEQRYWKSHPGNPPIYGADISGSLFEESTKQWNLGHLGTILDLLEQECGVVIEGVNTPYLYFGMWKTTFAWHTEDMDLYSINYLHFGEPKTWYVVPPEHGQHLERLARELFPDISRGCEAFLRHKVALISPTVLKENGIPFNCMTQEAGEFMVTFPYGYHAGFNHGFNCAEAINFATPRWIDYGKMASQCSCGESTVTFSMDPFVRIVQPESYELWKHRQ
GoLoco inh red: qHTS Assay for Inhibitors of RGS12 GoLoco Motif Activity (Red Fluorophore); Guanine nucleotide-binding protein G(i) subunit alpha-1 (Homo sapiens), P63096; Gai1:RGS12 GoLoco peptide FP, rhodamine, 10 min; Potency, µM (doses to about 61.6 µM), inactives show at the top dose activity, negative = inhibition, usual class: inhibitors; 230,000 tested, 0.44% active; active = well fitted inhibition curve with a large enough effect, not every such curve was filed as active; inactive = no such curve, though single readings can be large or run the other way; note: potency is the fitted concentration of half-maximal effect; nearly all actives have a fitted effect of over 30% in size
Target sequence (P63096 whole entry, looked up): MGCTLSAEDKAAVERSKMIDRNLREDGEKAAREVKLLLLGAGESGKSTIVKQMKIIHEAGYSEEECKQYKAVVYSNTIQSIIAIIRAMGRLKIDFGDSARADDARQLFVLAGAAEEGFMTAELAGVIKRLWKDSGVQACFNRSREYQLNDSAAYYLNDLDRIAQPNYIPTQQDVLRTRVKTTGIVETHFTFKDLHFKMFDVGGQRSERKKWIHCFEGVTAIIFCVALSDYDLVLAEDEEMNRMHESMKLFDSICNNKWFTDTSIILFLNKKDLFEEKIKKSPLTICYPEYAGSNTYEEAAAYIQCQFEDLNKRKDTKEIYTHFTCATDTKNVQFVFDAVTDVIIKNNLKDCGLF
Coupling enz: qHTS Assay for Inhibitors of Fructose-1,6-bisphosphate Aldolase from Giardia Lamblia: Coupling assay counterscreen. 290,000 tested, 0.67% active. coupling enzyme system counterscreen, AmpLite Red fluorescence. activity change, negative = inhibition, % at 58.2 µM, hits read low. AID 2472, 2010; in the data active = activity change below about -30%
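Compounds tested against the coupling enzymes alone at 57.5 uM final; readout was AmpLite Red fluorescence (525/598 nm) after 20 min at RT.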
NPSR antagonist: qHTS Assay for Antagonists of the Neuropeptide S Receptor: cAMP Signal Transduction; CHO-NPSR cells, cAMP TR-FRET, antagonist mode; Potency, µM (top dose mostly 38.3 µM), for inactives: at the top dose activity change, negative = inhibition, usual class: inhibitors; AID 1461, 2008; Q6W5P4; 220,000 tested, 1% active; active = well fitted curve in the direction sought with a large enough effect; inconclusive = small, poorly fitted or top-dose-only effect, or another doubt; inactive = no such curve, though single readings can be large; an effect the other way counts as inactive or inconclusive; note: potency is the fitted concentration of half-maximal effect; nearly all actives have a fitted effect of over 50% in size
Sfp inh: qHTS Assay for Inhibitors of Bacillus subtilis Sfp phosphopantetheinyl transferase (PPTase). Biochemical Sfp PPTase activity, qHTS. Potency, µM, for the others: largest response in the series, negative = inhibition, actives largely listed as inhibitors. 310,000 tested, 3.5% active. AID 1490, 2009; active = well fitted curve in the direction sought with a large enough effect; inconclusive = small, poorly fitted or top-dose-only effect, or another doubt; inactive = no such curve, though single readings can be large; an effect the other way counts as inactive or inconclusive;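 note: the enzyme is Sfp with the accession as filed and its product quenches rhodamine fluorescence; potency is the fitted concentration of half-maximal effect; 0% = enzyme reaction without inhibitor and -100% = no enzyme wells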
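With Hepes-Na pH 7.6 buffer containing 10 mM MgCl2, Sfp (15 nM) modified BHQ-2-YbbR (12.5 uM) using rhodamine-CoA (5 uM). Two reads 30 minutes apart at 525/598 nm yielded each well's rate.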
ALDH1A1 block: qHTS Assay for Inhibitors of Aldehyde Dehydrogenase 1 (ALDH1A1); 220,000 tested, 7.3% active; Aldehyde dehydrogenase 1A1 (Homo sapiens), P00352; AID 1030, 2008; Purified ALDH1A1, NADH fluorescence, propionaldehyde substrate; Potency, µM (series often up to 75.3 µM), for inactives: at the top dose activity, negative = inhibition, hits mostly inhibitors;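 note: potency is the fitted concentration of half-maximal effect; plate controls were no enzyme wells and a reference inhibitor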
Numbers without * were called inactive; ? = inconclusive; . = not tested or not shown; ! = a repeat was not active; [ ] = remark or other dose. Hits are enriched below; roughly 8.5% of the tested compounds scored in any of these assays. Unless noted, calls come from the whole dose curve; as a rule, active = well fitted inhibition curve with a large enough effect (not every such curve was filed as active); inconclusive = small, poorly fitted or top-dose-only effect, or another doubt; inactive = no such curve, though single readings can be large or run the other way. Unless noted, % is set by controls: 0 for no effect and ±100 for the full control effect.

SMILES	JMJD2E inh	GoLoco inh red	Coupling enz	NPSR antagonist	Sfp inh	ALDH1A1 block
CNS(=O)(=O)c1ccc(-c2ccc(C=C3C(=O)NC(=O)NC3=O)o2)cc1	.	.	-0.3	.	35.5µM*	.
CCOC(=O)C1CCN(/C=C2/C(=O)NC(=S)N(c3cccc(OC)c3)C2=O)CC1	8.3%	63.4%	2.3	7.4%	0.5%	0.0%
CC(=O)OC1CCC2(C)C3=C(CCC2C1(C)C)[C@@]1(C)CCC(C(C)CCC=C(C)C)[C@@]1(C)CC3 (stereo partly specified)	2.6%	2.1%	0.9	.	-3.4%	3.6%
CN(C)c1ccc(N=O)cc1	.	-3.2%	.	.	.	0.398µM*
CC1(C)OC(c2ccccc2)=C/C(=C/C=C2C(=O)NC(=S)NC2=O)O1	-8.7%	-37.9%	-2.4	-47.9%	39.8µM*	?
NS(=O)(=O)c1ccc(-c2ccc(C=C3C(=O)NC(=S)NC3=O)o2)cc1	.	.	0.0	.	12.6µM*	.
CCNN	.	.	-4.8	.	?	.
COC[C@H]1OC(=O)c2coc3c2[C@@]1(C)C1=C(C3=O)[C@H]2CCC(=O)[C@@]2(C)C[C@H]1OC(C)=O	11.2µM*	-0.6%	-27.4	.	?	28.2µM*
Cc1cc(/C=C2\C(=O)NC(=O)N(C)C2=O)c(C)n1-c1ccc2c(c1)OCO2	-13.3%	10.4%	1.5	-9.2%[46.1 µM]	-15.3%	?
CC[C@H](C)[C@H](NC(=O)[C@H](CCCN=C(N)N)NC(=O)[C@H](CCCN=C(N)N)NC(=O)[C@H](CC(C)C)NC(=O)[C@H](Cc1ccccc1)NC(=O)CNC(=O)CNC(=O)[C@@H](N)Cc1ccc(O)cc1)C(=O)N[C@@H](CCCN=C(N)N)C(=O)N1CCC[C@H]1C(=O)N[C@@H](CCCCN)C(=O)N[C@@H](CC(C)C)C(=O)N[C@@H](CCCCN)C(=O)O	.	9.6%	2.7	.	?	2.6%
Cc1ccccc1CN1CCN(C(=O)Cc2ccccc2)CC1	?	-5.7%	2.7	-2.5%	-3.2%	-7.6%
NS(=O)(=O)c1ccc(-c2ccc(C=C3C(=O)NC(=O)NC3=O)o2)cc1	.	.	-1.1	.	14.1µM*	.
CCn1c(=O)oc2cc(NC(=O)CCl)ccc21	-4.2%	-1.8%	-0.9	4.1%	12.7%	1.58µM*
COc1ccc(C2=NCC(=O)N(CC(=O)NCc3ccco3)c3sc4c(c32)CCCC4)cc1	5.1%	0.6%	1.2	?	-12.3%	15.8µM*
CC(C)(C)c1ccc(C(=O)NC(=S)Nn2cnnc2)cc1	1.9%	.	-0.4	-13.7%[46.1 µM]	?	9.46µM*
S=c1[nH]nc(Cn2c(-c3ccccn3)nc3ccccc32)n1-c1ccc2c(c1)OCCO2	?	-3.3%	-6.1	-21.4%	79.4µM*	.
COc1cc(CC(=O)OCC2=C[C@H]3[C@@H]4C(C)(C)[C@]4(OC(C)=O)[C@H](OC(=O)Cc4ccccc4)[C@@H](C)[C@]3(O)[C@@H]3C=C(C)C(=O)[C@@]3(O)C2)ccc1O	.	2.7%	-5.4	.	-2.1%	8.2%
O=S(=O)(Nc1nccs1)c1ccc([As](=O)(O)O)cc1	.	-3.7%[14.2 µM]	.	.	.	-2.2%[13.5 µM]
NCC[C@H](NC(=O)[C@@H](N)CCCN=C(N)N[N+](=O)[O-])C(N)=O	.	.	0.5	.	?	.
CN1C(=O)NC(=O)/C(=C/c2ccc([N+](=O)[O-])s2)C1=O	22.4µM*	-3.0%	-21.3	-36.4%	11.2µM*	.
C[C@@H](Cc1ccc(Cl)cc1Cl)NO	.	5.7%[14.2 µM]	.	.	.	11.4%[13.5 µM]
N#CC(C#N)=Cc1ccc(O)c(O)c1	7.94µM*	-4.5%	6.8	-7.4%[46.1 µM]	39.8µM*	11.2µM*
N#CC(c1ccc(Cl)cc1)N1CCOCC1 (stereo unspecified)	-0.2%	-3.6%	0.2	11.4%	3.2%	21.9%
COc1ccc2c(c1)/C(=C/c1cnc[nH]1)C(=O)N2	-0.6%	-9.7%	0.0	?	2.1%	3.7%
O=[N+]([O-])c1cccc(CN2CCN(Cc3ccc(Br)cc3)CC2)c1	25.1µM*	-2.8%	1.3	?	?	?
SMILES	JMJD2E inh	GoLoco inh red	Coupling enz	NPSR antagonist	Sfp inh	ALDH1A1 block
O=c1[nH]c(=O)n(-c2ccccc2F)c(O)c1/C=C1\C=Nc2ccccc21	.	.	2.0	.	35.5µM*	.
COC(=O)[C@@H]1[C@@H](C(=O)OC)C2(c3ccccc3-c3ccccc32)N(c2ccc(Cl)cc2)N1C#N	?	0.6%	-4.6	6.31µM*	19.9%	?
O=C(CN1C(=O)CN=C(c2ccccc2Cl)c2cc(Cl)ccc21)NCc1ccco1	-2.5%	4.5%	2.1	-20.9%[46.1 µM]	-10.9%	6.6%
NC(=O)c1sc2nc3c(c(-c4cccs4)c2c1N)CCCC3	-18.5%	-3.2%	-1.6	-23.5%	-16.5%	?
O=P(O)(O)c1ccccc1 (tested in a mixture with another compound)	.	9.7%[14.2 µM]	.	.	.	10.6%[13.5 µM]
CN1C2CCC1CC(NC(=O)c1nn(C)c3ccccc13)C2 (stereo unspecified)	?	11.1%	.	-5.6%[46.1 µM]	7.3%	-12.8%
COc1ccc(CNCCc2c(C)[nH]c3ccc(OC(F)(F)F)cc23)c(OC)c1	.	.	-0.5	.	?	.
COc1cc(C=C(C#N)C#N)cc(O)c1O	11.2µM*	17.3%	.	-28.0%[46.1 µM]	.	31.6µM*
c1ccc(C(OC2CCCN(CCc3ccc4c(c3)OCO4)C2)c2ccccc2)cc1 (stereo unspecified)	.	.	0.8	.	?	.
COC(C)(C)C	.	2.8%	.	.	.	17.8µM*
O=C(O)CS(=O)(=O)C(c1ccccc1)c1ccccc1	.	8.1%[14.2 µM]	.	.	.	3.5%[13.5 µM]
CCOCN(C(=O)CCl)c1c(C)cccc1CC	2.3%	3.1%	-0.4	.	12.8%	31.6µM*!
C[C@@]12CC[C@H]3[C@H](CCC4=CC(=O)CC[C@H]43)[C@H]1CC[C@H]2OC1(O)C(=O)c2ccccc2C1=O	.	9.0%[14.2 µM]	.	.	.	0.316µM*
C[N+](=O)[O-]	.	-7.3%	.	.	.	10.2%
CC(=O)CCc1ccccc1	.	-19.7%	.	.	.	25.1µM*
CN(C)c1ccc(C=C(C#N)C#N)cc1	6.8%	-4.4%	-1.0	9.7%	21.1%	28.2µM*
O=c1oc2cccnc2n1CCS(=O)(=O)c1ccc(F)cc1	?	3.5%	-0.4	12.8%	7.7%	.
Cc1cc(/C=C2\C(=O)NC(=S)N(C)C2=O)c(C)n1C1CCCCC1	-4.0%	37.5%	-1.3	-35.2%	?	-7.7%
Cc1ccccc1N1C(=O)CC(=O)NC1=O	-2.0%	8.1%	4.0	0.2%[46.1 µM]	56.2µM*	-6.4%
